Most compounds without a hit are left out; they make up all but 4% or so of the library.
Peg3 prom inh: reduces Peg3 promoter-driven luciferase expression in HeLa | HeLa PEG-Prom luciferase reporter, luminescence, overnight | inhibition, % at 20 µM | AID 588405 | 360,000 tested, 1.7% active;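 active = inhibition of at least 50% at 20 µM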
CF NFkB inh: blocks PAF-induced NF-kB reporter in cystic fibrosis cells; KKLEB NF-kB-GFP reporter, GFP fluorescence overnight; inhibition, % at 5 µM; AID 588850; 360,000 tested, 0.86% active;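 active = at least 50% inhibition at 5 µM, scaled per plate between neutral and stimulator controls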;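 note: PAF is a Pseudomonas aeruginosa culture filtrate used as stimulus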
TROY NFkB inh: inhibitors of TROY-dependent NF-kB signaling. 360,000 tested, 0.98% active. inhibition, % at 10 µM. AID 1347056. Q293 LMP1-TROYcd NF-kB luciferase reporter, 4 h;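 active = compounds whose plate-normalised and pattern-corrected inhibition of the luciferase reporter signal at the single screening dose is 50% or more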
KKLEB tox: CF airway cell cytotoxicity counter-screen; KKLEB CF airway cells viability, ATPlite luminescence, overnight; active compounds read low; cells stimulated with P. aeruginosa culture filtrate; 360,000 tested, 0.36% active; AID 602141; activity change (cytotoxicity), % at 5 µM;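 active = corrected activity change at or below -50% at 5 µM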
HIF-2a inh: inhibitors of HIF-2a; 786-0 RCC cells HIF-2a reporter, luciferase luminescence, overnight; inhibition, % at 18.8 µM; 360,000 tested, 0.72% active; AID 624352;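 active = inhibition of the luminescence signal of 40% or more relative to plate controls, in a single-dose primary screen at 18.75 µM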
TWEAK-Fn14 inh: inhibitors of TWEAK-Fn14 interaction signaling; TWEAK-stimulated Fn14 reporter cells, luciferase luminescence, 8 h; inhibition, % at 10 µM; 360,000 tested, 2% active; in the data active = inhibition above about 50%
Hits are given with their value.

CCCCCCOc1ccc(CN2CCN(CC)CC2)cc1 was read as Peg3 prom inh inactive, CF NFkB inh inactive, TROY NFkB inh 60.3, KKLEB tox inactive, HIF-2a inh inactive and TWEAK-Fn14 inh 65.9.
COc1ccc(-c2nn(CCC#N)cc2C(=O)Nc2cccc([N+](=O)[O-])c2)cc1OC was read as Peg3 prom inh inactive, CF NFkB inh inactive, TROY NFkB inh inactive, KKLEB tox inactive, HIF-2a inh inactive and TWEAK-Fn14 inh inactive.
`CC(C)CCn1c(N)c(C(=O)NCc2cccs2)c2nc3ccccc3nc21` gave Peg3 prom inh inactive, CF NFkB inh inactive, TROY NFkB inh 68, KKLEB tox inactive, HIF-2a inh inactive and TWEAK-Fn14 inh 63.
For CCOC(=O)[C@]12Cc3cc(OC)ccc3[C@H]1N(CCC(=O)OC)C(=O)c1cc(OC)ccc12 the results were TROY NFkB inh inactive, HIF-2a inh inactive and TWEAK-Fn14 inh inactive.
`CN(C)CCN(CC1CCCN(Cc2ccccc2F)C1)C(=O)Cc1c(F)cccc1F` (stereo not given) gave Peg3 prom inh inactive, CF NFkB inh inactive, TROY NFkB inh inactive, KKLEB tox inactive, HIF-2a inh inactive and TWEAK-Fn14 inh inactive.
For ClCCOCOCCCl the results were Peg3 prom inh inactive, CF NFkB inh inactive, TROY NFkB inh inactive, KKLEB tox inactive, HIF-2a inh inactive and TWEAK-Fn14 inh inactive.
Screening CCCCCn1c(=O)c(C(=O)Nc2nc3ccccc3[nH]2)c(O)c2ccccc21 returned Peg3 prom inh inactive, CF NFkB inh inactive, TROY NFkB inh inactive, KKLEB tox -52.0, HIF-2a inh inactive and TWEAK-Fn14 inh inactive.
For O=C(CCn1nc(-c2ccc(Cl)cc2)ccc1=O)N1CCC2(CC1)OCCO2 the results were Peg3 prom inh inactive, CF NFkB inh inactive, TROY NFkB inh inactive, KKLEB tox inactive, HIF-2a inh inactive and TWEAK-Fn14 inh inactive.
Cn1ncnc2c(=O)n(C)c(=O)nc1-2 was read as Peg3 prom inh 105, CF NFkB inh 102, TROY NFkB inh 88, KKLEB tox -97, HIF-2a inh 82 and TWEAK-Fn14 inh 106.
Screening CC1=C2C3OC(=O)C(C)C3CC[C@@]2(C)C=CC1=O (stereo not given in full) returned Peg3 prom inh inactive, CF NFkB inh inactive, TROY NFkB inh inactive, KKLEB tox inactive, HIF-2a inh inactive and TWEAK-Fn14 inh inactive.
Screening C=C(C=O)CC1CC(O)[C@]2(C)OC3CC4OC5C[C@]6(C)O[C@]7(C)CCC8OC9C[C@]%10(C)OC%11C(C)=CC(=O)OC%11CC%10OC9C[C@@H](C)C8OC7CC6O[C@]5(C)CC5OC5C4OC3CC2O1 (stereo not given in full) returned Peg3 prom inh 99.8, CF NFkB inh 90.6, TROY NFkB inh 89.1, KKLEB tox -69.5, HIF-2a inh 93.7 and TWEAK-Fn14 inh 108.5.
COC(=O)C1=C(c2cc3ccccc3o2)C[C@@H]2CC[C@H]1N2C(=O)N1CCOCC1 was read as Peg3 prom inh inactive, CF NFkB inh inactive, TROY NFkB inh inactive, KKLEB tox inactive, HIF-2a inh inactive and TWEAK-Fn14 inh inactive.
`N#CC(C#N)=NNc1ccc(S(N)(=O)=O)cc1` gave Peg3 prom inh inactive, CF NFkB inh inactive, TROY NFkB inh inactive, KKLEB tox inactive, HIF-2a inh inactive and TWEAK-Fn14 inh inactive.
For COc1ccc(CNCCc2c[nH]c3ccccc23)c(OC)c1C the results were Peg3 prom inh 109.2, CF NFkB inh inactive, TROY NFkB inh inactive, KKLEB tox inactive, HIF-2a inh inactive and TWEAK-Fn14 inh inactive.
Screening CCCCCn1c(=O)c(C(=O)Nc2ccccc2Cl)c(O)c2ccccc21 returned Peg3 prom inh inactive, CF NFkB inh inactive, TROY NFkB inh inactive, KKLEB tox inactive, HIF-2a inh inactive and TWEAK-Fn14 inh inactive.
`Cc1cc(N2CCNCC2)nc2ccccc12` gave Peg3 prom inh inactive, CF NFkB inh inactive, TROY NFkB inh inactive, KKLEB tox inactive, HIF-2a inh inactive and TWEAK-Fn14 inh inactive.
`O=C(Nc1ccncc1)c1cccn(Cc2ccccc2)c1=O` gave Peg3 prom inh inactive, CF NFkB inh inactive, TROY NFkB inh inactive, KKLEB tox inactive, HIF-2a inh inactive and TWEAK-Fn14 inh 50.
`COc1ccccc1-n1c(O)c(C=NCCCn2ccnc2)c(=O)[nH]c1=O` gave Peg3 prom inh inactive, CF NFkB inh inactive, TROY NFkB inh inactive, KKLEB tox inactive, HIF-2a inh inactive and TWEAK-Fn14 inh inactive.
CC(CCN1CC1)=NNC(=O)Nc1cccc2ccccc12 was read as Peg3 prom inh inactive, CF NFkB inh inactive, TROY NFkB inh inactive, KKLEB tox inactive, HIF-2a inh inactive and TWEAK-Fn14 inh 58.

Screening results as filed in PubChem BioAssay.
